Test systems include HCT-15 colon; HT29 colon; SNB-75 CNS; SNB-19 CNS; U251 CNS; PC-3 prostate; SK-MEL-5 melanoma; UACC-62 melanoma; LOX IMVI melanoma; SK-MEL-28 melanoma; SK-MEL-2 melanoma; EKVX NSCLC; SN12C renal; UO-31 renal; TK-10 renal; ACHN renal; CAKI-1 renal; A498 renal; CCRF-CEM leukemia; MOLT-4 leukemia.
What all share (test): NCI-60 one-dose screen, 48 h (100 = growth as untreated, 0 = no growth, -100 = all killed)
Conditions in all cases: 10 µM unless noted

Compounds without any hit were thinned out: in the full panel of roughly 83,000, 20% have a hit.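 Activity criterion: percent growth below 10, measured after cells in 96-well plates were exposed to a single compound concentration for 48 hours.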 Values without a mark were called inactive. Active and inactive are the calls of the source.

Regarding `S=c1[nH]cccc1-c1nnc2n1Nc1nc3ccccc3cc1CS2`, the growth in the experiment on HCT-15 colon was 108%; in the experiment with HT29 colon, 106%; with SNB-75 CNS it was 82.8%; with SNB-19 CNS, 94.8%; in the experiment on U251 CNS it was 103%; in the experiment on PC-3 prostate, 107%. Besides, the growth was 97.4% in the experiment on SK-MEL-5 melanoma; 91.2% in the experiment with UACC-62 melanoma; 98.6% in the experiment with LOX IMVI melanoma; 111% with SK-MEL-28 melanoma; 104% in the experiment on SK-MEL-2 melanoma; 97.1% in the experiment with EKVX NSCLC. The growth in the experiment with SN12C renal was 98.8%; with UO-31 renal it was 70.2%; in the experiment with TK-10 renal it was 105%; with ACHN renal it was 93.3%; with CAKI-1 renal, 82.8%; in the experiment on A498 renal, 111%. Besides, the figures for the growth in the experiment with CCRF-CEM leukemia and in the experiment on MOLT-4 leukemia were 105% and 104%, respectively.
Turning to `CC(=O)N1N=C(c2cccc(Nc3ccncc3)c2)CC1c1ccccc1` (stereo not given), the growth was 82.8% with HCT-15 colon; 33.2% with HT29 colon; 53.3% in the experiment on SNB-75 CNS; 91.8% in the experiment on SNB-19 CNS; 72.9% with U251 CNS; 75.9% in the experiment on PC-3 prostate. For the same compound, the growth is 82% in the experiment with SK-MEL-5 melanoma; 86.7% in the experiment on UACC-62 melanoma; 90.9% in the experiment on LOX IMVI melanoma; 86.5% with SK-MEL-28 melanoma; 100% in the experiment with SK-MEL-2 melanoma; 83.9% with EKVX NSCLC. In addition, the growth with SN12C renal is 81.7%; in the experiment with UO-31 renal, 80.6%; in the experiment on TK-10 renal, 99.5%; with ACHN renal, 94.6%; in the experiment on CAKI-1 renal, 77.2%; in the experiment with A498 renal, 70%. In addition, the values for the growth in the experiment with CCRF-CEM leukemia and with MOLT-4 leukemia were 84.1% and 81.4%, respectively.
As for `O=C1NC(=O)C(=Cc2cn(Cc3ccccn3)c3ccccc23)C(=O)N1`, the growth with HCT-15 colon was 102%; in the experiment with HT29 colon it was 111%; in the experiment on SNB-75 CNS, 89.2%; with SNB-19 CNS it was 99.7%; in the experiment on U251 CNS it was 97.2%; with PC-3 prostate, 94.2%. For the same compound, the growth in the experiment on SK-MEL-5 melanoma was 98.3%; in the experiment with UACC-62 melanoma, 85.7%; with LOX IMVI melanoma, 96.7%; in the experiment on SK-MEL-28 melanoma, 114%; with SK-MEL-2 melanoma, 102%; in the experiment with EKVX NSCLC, 98%. The growth is 102% in the experiment with SN12C renal; 75.5% in the experiment with UO-31 renal; 59.8% in the experiment with TK-10 renal; 104% in the experiment with ACHN renal; 13.9% in the experiment with CAKI-1 renal; -90.4% (active) in the experiment with A498 renal. Further, the growth was 95.8% in the experiment with CCRF-CEM leukemia and 100% in the experiment on MOLT-4 leukemia.
Take `CN1CCN(C(=O)[C@]2(C)CC[C@]3(C)CC[C@]4(C)C(=CC(=O)[C@@H]5[C@@]6(C)CCC(=O)NC(C)(C)[C@@H]6CC[C@]54C)[C@@H]3C2)CC1`: the growth in the experiment on HCT-15 colon was 94.6%; in the experiment on HT29 colon, 86.9%; in the experiment on SNB-75 CNS, 73.7%; in the experiment with SNB-19 CNS, 97.8%; with U251 CNS, 86.7%; in the experiment with PC-3 prostate, 88.8%. Further, the growth with SK-MEL-5 melanoma was 88.8%; in the experiment on UACC-62 melanoma, 97.3%; in the experiment on LOX IMVI melanoma, 84.6%; in the experiment on SK-MEL-28 melanoma it was 101%; in the experiment with SK-MEL-2 melanoma it was 100%; in the experiment with EKVX NSCLC, 93.9%. The growth with SN12C renal is 90.4%; in the experiment with UO-31 renal, 71.8%; with TK-10 renal, 105%; in the experiment with ACHN renal, 108%; with CAKI-1 renal, 95.8%; with A498 renal it was 102%. The results for the growth in the experiment with CCRF-CEM leukemia and in the experiment with MOLT-4 leukemia were 93.2% and 85.6%, respectively.
In the case of `CN1CCN(C(=O)OCc2nc3c(N4CCOCC4)nc(-c4ccccc4)nc3n2C)CC1`, the growth in the experiment with HCT-15 colon was -59.9% (active); with HT29 colon, -29.1% (active); in the experiment with SNB-75 CNS it was -6.43% (active); with SNB-19 CNS, 30.3%; in the experiment on U251 CNS, -54.2% (active); with PC-3 prostate, -62.3% (active). In addition, the growth is -96.7% (active) with SK-MEL-5 melanoma; -95.9% (active) in the experiment with UACC-62 melanoma; -91.4% (active) in the experiment on LOX IMVI melanoma; -95.5% (active) with SK-MEL-28 melanoma; -59.9% (active) in the experiment on SK-MEL-2 melanoma; -76.7% (active) with EKVX NSCLC. The growth with SN12C renal is -86.8% (active); in the experiment with UO-31 renal it was -100% (active); in the experiment on TK-10 renal it was -70.1% (active); in the experiment with ACHN renal it was -100% (active); in the experiment on CAKI-1 renal, -93.5% (active); in the experiment with A498 renal, 3.05% (active). Further, the growth with CCRF-CEM leukemia is -6.94% (active); in the experiment with MOLT-4 leukemia, -6.95% (active).
As for `COc1cc2ncnc(Nc3ccc(C(=O)/C=C/c4ccc(C(F)(F)F)cc4F)cc3)c2cc1OC`, the growth is 104% in the experiment on HCT-15 colon; 98.8% in the experiment on HT29 colon; 87.7% in the experiment with SNB-75 CNS; 98.2% with SNB-19 CNS; 85.4% with U251 CNS; 83% with PC-3 prostate. Further, the growth with SK-MEL-5 melanoma was 104%; with UACC-62 melanoma, 100%; with LOX IMVI melanoma, 92%; with SK-MEL-28 melanoma it was 109%; with SK-MEL-2 melanoma, 105%; with EKVX NSCLC it was 90%. Further, the growth with SN12C renal was 101%; with UO-31 renal, 75.4%; with TK-10 renal it was 110%; in the experiment with ACHN renal, 92.3%; in the experiment with CAKI-1 renal, 88.2%; in the experiment on A498 renal, 97.4%. The results for the growth in the experiment with CCRF-CEM leukemia and with MOLT-4 leukemia were 83.8% and 68.3%, respectively.
`CC1=CC2(C)/C=C(C)/C=C\CC(O)/C=C3/C=CC(=C4C(=O)OC2(CC1C)C4=O)OC3` (stereo not given): the growth with HCT-15 colon is -56.9% (active); with HT29 colon it was -6.52% (active); in the experiment on SNB-75 CNS, 53.3%; in the experiment with SNB-19 CNS, 56.4%; with U251 CNS, -50.2% (active); in the experiment on PC-3 prostate, -8.09% (active). Further, the growth with SK-MEL-5 melanoma is 56.7%; in the experiment with UACC-62 melanoma, 6.46% (active); in the experiment with LOX IMVI melanoma, -89.1% (active); in the experiment with SK-MEL-28 melanoma it was -87.6% (active); with SK-MEL-2 melanoma, -89.2% (active); in the experiment with EKVX NSCLC, 34.8%. The growth in the experiment with SN12C renal was -40.8% (active); in the experiment on UO-31 renal, -53% (active); in the experiment on TK-10 renal, -86.8% (active); in the experiment with ACHN renal, -94.7% (active); with CAKI-1 renal it was -89.5% (active); with A498 renal, 55.3%. Besides, the values for the growth in the experiment on CCRF-CEM leukemia and with MOLT-4 leukemia were -39.4% (active) and -35.1% (active), respectively.
With `NC(=O)c1ccc[n+](CC(=O)N2CCN(c3cc4c(cc3F)c(=O)c(C(=O)O)cn4C3CC3)CC2)c1`, the growth with HCT-15 colon is 81.8%; in the experiment on HT29 colon, 99.3%; in the experiment on SNB-75 CNS, 88.2%; with SNB-19 CNS, 92.6%; with U251 CNS, 88.4%; with PC-3 prostate, 88.9%. Further, the growth in the experiment with SK-MEL-5 melanoma was 93.7%; in the experiment on UACC-62 melanoma, 59.2%; with LOX IMVI melanoma, 43%; in the experiment on SK-MEL-28 melanoma, 75.8%; with SK-MEL-2 melanoma it was 95.9%; in the experiment with EKVX NSCLC, 106%. Besides, the growth in the experiment with SN12C renal is 58%; in the experiment with UO-31 renal, 74.3%; in the experiment on TK-10 renal it was 116%; with ACHN renal, 84.5%; in the experiment with CAKI-1 renal it was 96.9%; in the experiment with A498 renal, 101%. For the same compound, the growth was -25.2% (active) in the experiment on CCRF-CEM leukemia and 26.6% in the experiment on MOLT-4 leukemia.

For the origin of these results see PubChem BioAssay (NCI).
